Bioassay records deposited in PubChem BioAssay by National Center for Advancing Translational Sciences (NCATS).
An excerpt weighted towards active compounds, which were near 9% of everything screened.
Luc counter: Counterscreen for Luciferase (Kinase-Glo TM) Inhibition; 200,000 compounds, 0.28% hits; Luciferin 4-monooxygenase (Photuris pensylvanica), Q27757; Potency, µM (series often up to 38.3 µM), without a hit: top-dose activity change, negative = inhibition, most hits filed as inhibitors; Kinase-Glo luciferase, ATP luminescence, 8 min; active = well fitted curve in the direction sought with a large enough effect; inconclusive = small, poorly fitted or top-dose-only effect, or another doubt; inactive = no such curve, though single readings can be large; an effect the other way counts as inactive or inconclusive; note: nearly all actives have a fitted effect of over 60% in size
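Light output from Kinase-Glo luciferase with luciferin and 10 uM ATP in 50 mM imidazole pH 7.2, KCl, MgCl2, Tween 20, BSA; compound pin-delivered, 8-min ambient incubation, then luminescence read.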
ALDH1A1 block: qHTS Assay for Inhibitors of Aldehyde Dehydrogenase 1 (ALDH1A1); Aldehyde dehydrogenase 1A1 (Homo sapiens), P00352; Purified ALDH1A1, NADH fluorescence, propionaldehyde substrate; Potency, µM (doses to about 75.3 µM), without a hit: top-dose activity, negative = inhibition, usual class: inhibitors; 220,000 compounds, 7.3% hits; AID 1030, 2008;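 note: plate controls were no enzyme wells and a reference inhibitor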
Lamin A splicing: qHTS Assay for Modulators of Lamin A Splicing | Potency, µM (doses to about 46.1 µM), without a hit: at the top dose ratio change, negative = inhibition, usual class: inhibitors | HeLa LMNA splicing GFP/RFP minigene ratio, 48 h | 200,000 compounds, 0.01% hits; active = well fitted inhibition curve with a large enough effect in the signal ratio, with a control signal flat, not every such curve was filed as active; inconclusive = small, poorly fitted or top-dose-only effect, or effect the other way, or a change in a side signal; the % refers to the signal ratio
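S3 HeLa cells stably expressing lamin A-EGFP splicing minigene plus DsRed2, 600 cells/well, 48 h compound exposure at 37C. Laser-scanning cytometry; analysed as GFP (500-530 nm)/RFP (575-640 nm) total intensity ratio; 0.5% DMSO vehicle.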
HPGD block: qHTS Assay for Inhibitors of HPGD (15-Hydroxyprostaglandin Dehydrogenase). 15-hydroxyprostaglandin dehydrogenase [NAD(+)] (Homo sapiens), P15428. purified HPGD, NADH fluorescence kinetic, PGE2 substrate. Potency, µM, inactives show top-dose activity change, negative = inhibition, hits mostly inhibitors. 150,000 compounds, 4.3% hits. AID 894, 2007
Target sequence (P15428 whole entry, looked up): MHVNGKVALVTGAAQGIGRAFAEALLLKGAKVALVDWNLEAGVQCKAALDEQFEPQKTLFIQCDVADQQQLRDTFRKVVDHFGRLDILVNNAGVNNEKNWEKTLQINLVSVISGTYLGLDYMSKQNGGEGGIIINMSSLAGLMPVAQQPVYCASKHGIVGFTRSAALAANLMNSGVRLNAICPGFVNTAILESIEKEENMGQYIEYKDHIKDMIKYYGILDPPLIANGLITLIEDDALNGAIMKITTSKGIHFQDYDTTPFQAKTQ
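NADH formation kinetics: reaction with 30 uM PGE2 and 1 mM NAD+ (final), 20 nM enzyme, Tris-HCl pH 8 with Tween 20, after 15 min compound preincubation at room temperature. Fluorescence change, last versus first of five reads.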
IMPase Li cell: qHTS Assay for Identifying the Cell-Membrane Permeable IMPase Inhibitors: Potentiation with Lithium | CHO-M1 cells, IP1 TR-FRET (IP-One), carbachol + lithium | Potency, µM (titrated, usually from 59.4 µM), without a hit: at the highest dose activity, negative = IMPase inhibition, most hits filed as inhibitors | 210,000 compounds, 0.35% hits; active = well fitted curve in the direction sought with a large enough effect; inconclusive = small, poorly fitted or top-dose-only effect, or another doubt; inactive = no such curve, though single readings can be large; an effect the other way counts as inactive or inconclusive;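 note: IP1 builds up when IMPase is blocked and the TR-FRET signal falls; plate controls were basal vehicle for no effect and high inhibitor control for full effect; nearly all actives have a fitted effect of over 50% in size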
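Concentration–response in CHO-M1 cells, lithium-potentiated; 30 min at 37C. IP1 detected by competitive TR-FRET after 10 min lysis at RT. Hill-fitted AC50.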
An asterisk follows results filed as active; ? = inconclusive; nt = no result given; [ ] = another dose, or the depositor's remark. Unless noted, calls come from the whole dose curve; as a rule, active = well fitted inhibition curve with a large enough effect (not every such curve was filed as active); inconclusive = small, poorly fitted or top-dose-only effect, or another doubt; inactive = no such curve, though single readings can be large or run the other way. Unless noted, % is set by controls: 0 for no effect and ±100 for the full control effect; potency is the fitted concentration of half-maximal effect.

SMILES	Luc counter	ALDH1A1 block	Lamin A splicing	HPGD block	IMPase Li cell
O=C1NC2(CCCCC2)NN1c1ccccc1	-2.9%	-5.0%	?	-7.0%	-25.2%[38.3 µM]
CN(C)c1ncc2nc(-c3cc(F)cc(F)c3)c(=O)n(Cc3ccc(F)cc3)c2n1	nt	-4.5%	13.0%	nt	5.6%
Cn1cnnc1SCC(=O)c1ccc2c(c1)CCCC2	1.4%	31.6µM*	14.0%	-12.8%	6.8%[38.3 µM]
CSc1nncc(/C(C)=N\Nc2ccccc2)n1	4.1%	?	10.6%	-19.5%	12.4%[38.3 µM]
O=C(CCC1CCCN(c2ncccn2)C1)NCc1ccc(F)c(F)c1 (stereo not drawn)	0.3%	?	nt	nt	6.1%
O=Cc1cn(-c2ccccc2)nc1-c1ccc2c(c1)OCCO2	1.5%	17.8µM*	?	-12.8%	-8.8%
O=C(CCS(=O)(=O)c1cccc2nonc12)N1CC(=O)N(CCc2ccccc2)C(=O)C1	2.0%	28.2µM*	6.5%	0.8%	39.9%[38.3 µM]
COc1cccc(Oc2nnnn2-c2ccccc2)c1	nt	?	4.9%	nt	nt
CO[C@]1(NC(=O)C(C(=O)O)c2ccc(O)cc2)C(=O)N2C(C(=O)O)=C(CSc3nnnn3C)COC21 (stereo partly drawn)	-6.4%	-2.9%	nt	-2.0%	8.5%
O=C(/C=C/c1c(Cl)nc2ccccn12)Nc1ccc(F)cc1	1.0%	8.0%	nt	nt	?
CCn1c2ccccc2c2cc(NC(=O)c3ccc(Br)o3)ccc21	-2.2%	2.24µM*	-3.4%	4.47µM*	20.8%[38.3 µM]
O=C(NC1=NCCS1)c1ccc(N2CCCC2=O)cc1	-0.5%	8.2%	3.1%[46 µM]	nt	1.0%
CCSc1ncnc2c1sc1nc3c(cc12)COC(C)(C)C3	2.1%	0.794µM*	-6.0%	-14.7%	?
C=CCOc1ccc(/C(O)=C2\C(=O)C(=O)N(CCCOC)C2c2ccncc2)cc1 (stereo not drawn)	-0.2%	?	10.8%	-29.9%	?
COC(=O)c1ccc(CN2[C@@H]3C[C@@H](O)CC[C@@H]3C[C@H]2C(=O)OC)cc1	1.1%	-2.6%	nt	-4.3%	-4.3%
COC(=O)c1sc(Nc2ccccc2)nc1C	-6.2%	-3.6%	10.1%	22.4µM*	9.0%[38.3 µM]
CC(C)C(NC(=O)CN(c1cccc(F)c1)S(C)(=O)=O)C(C)C	-2.0%	35.5µM*	-2.2%	-1.8%	1.1%
CCc1cc(=O)[nH]c(SCCC(F)=C(F)F)n1	-2.1%	?	nt	nt	-2.9%
CC(=O)SC(C)CC(=O)NCc1ccccc1 (stereo not drawn)	-1.6%	0.9%	13.5%	28.2µM*	29.8%[38.3 µM]
COC(=O)/C(=C\c1ccc([N+](=O)[O-])o1)NC(=O)c1ccccc1	-3.8%	11.1%	?	-9.4%	23.1%[38.3 µM]
Cn1nc(C(=O)Nc2ccc3c(c2)OCCO3)cc1C(=O)O	11.2µM*	-0.8%	nt	nt	2.4%
Cc1ccc(CS(=O)(=O)c2ccc(C(=O)N3CCN(c4ccccn4)CC3)cc2[N+](=O)[O-])cc1	1.8%	?	?	nt	20.0%
COc1ccc(NC(=O)N2CCN(c3ccc([N+](=O)[O-])cc3)CC2)cc1OC	2.0%	8.91µM*	nt	nt	9.3%
COc1cccc(-n2c(SCC(=O)N3c4ccccc4CC3C)nnc2-c2ccco2)c1 (stereo not drawn)	-0.5%	25.1µM*	-0.6%	-29.9%	1.0%[38.3 µM]
OC1(c2ccc(F)cc2)CCN(Cc2nnnn2Cc2cccs2)CC1	-3.5%	4.47µM*	3.7%	-3.9%	28.6%[38.3 µM]
SMILES	Luc counter	ALDH1A1 block	Lamin A splicing	HPGD block	IMPase Li cell
COc1ccc(CN2CCN(C(=O)C3CCC(CNS(=O)(=O)c4ccccc4)CC3)CC2)c(OC)c1OC (stereo not drawn)	-3.5%	14.1µM*	nt	nt	7.1%
CC1CN(S(=O)(=O)c2ccc(C(=O)Nc3ccc(S(=O)(=O)Nc4nccs4)cc3)cc2)CC(C)O1 (stereo not drawn)	2.1%	?	-10.8%	-7.9%	2.7%
CSc1ccc(C(=O)C2CCCN(C(=O)c3ccsc3)C2)cc1 (stereo not drawn)	-4.9%	5.01µM*	nt	nt	-4.3%
COC(=O)[C@@]1(Cc2ccc(OC)cc2)[C@H]2c3cc(C(=O)N4CCCC4)n(CCc4c[nH]c5ccc(OC)cc45)c3C[C@H]2CN1C(=O)c1ccccc1	2.8%	?	nt	-9.8%	-1.9%
O=C(COc1ccccc1)N1CCN(c2ccc([N+](=O)[O-])c(N3CCCCC3)c2)CC1	-1.9%	10µM*	6.2%	-15.1%	5.3%[38.3 µM]
COc1ccc(C(C)=O)cc1COC(=O)c1cccnc1SC	1.4%	10µM*	11.7%[46 µM]	nt	-10.4%
